Reference: the supplement of paper PMC10849652
Of roughly 8,800 targets only a part is listed; those with a hit were picked by preference. About 0.5% of all pairs of compound and target were hits. A number with no mark means an inactive call.

Tests used:
Test in all cases: log2 fold change, soluble protein after heating vs DMSO (PISA); higher = thermal stabilisation; K562 lysate, 10 uM; active = over 0.2 and 3.5 SD of the protein, either way, in both replicates (recomputed)
erlotinib = compound: C#Cc1cccc(Nc2ncnc3cc(OCCOC)c(OCCOC)cc23)c1 [erlotinib]
Outline: (§1)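 K562 pellets were dounce-homogenised in PBS pH 7.4 containing 1 mM MgCl2, and the crude extract, at 1 mg/mL protein, was exposed to 10 μM compound for 30 min. Aliquots were heated for 3 min across 48°C-58°C, pooled, brought to 0.5% NP-40 at 4°C and spun at 21,000xg for 90 min, with the supernatant taken as soluble protein. TMTpro 16plex LC-MS/MS with equalised channel sums quantified that protein. Values are log-two fold changes in thermal stability relative to solvent controls, taken from duplicates.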

[1] = compound: C/C(=N\NC(=O)C1=CC(=CC=C1)S(=O)(=O)N2CCOCC2)/C3=C(C=CC(=C3)Cl)O
Outline: as §1

[2] = compound: C1=CC(=CC=C1C2=NC3=C(N2)C=C(C=C3)C(=O)N)OC4=CC=C(C=C4)Cl
Outline: as §1

[3] = compound: C1=CC2=C(C=CC(=C2)/C=C\3/C(=O)NC(=NCC4=CC=CS4)S3)N=C1
Outline: as §1

[4] = compound: C1=CC2=NC=CN=C2C=C1/C=C/3\C(=O)NC(=O)S3
Outline: as §1

[5] = compound: C1=CC=C(C=C1)C2=NC(=C(N2)C3=CC=NC=C3)C4=CC(=C(C=C4)Cl)O
Outline: as §1

[6] = compound: C1=CC=C2C(=C1)C3=NNC4=CC=CC(=C43)C2=O
Outline: as §1

[7] = compound: C1CCN(C1)C(=O)NC2=CC=CC(=C2)NC3=NC=C(C(=N3)NCCC4=CN=CN4)Br
Outline: as §1

[8] = compound: C1CN(CCC1(CC2=CC=C(C=C2)Cl)N)C3=NC=NC4=C3C=CN4
Outline: as §1

IRAK-1-4 Inhibitor I = compound: C1COCCN1CCN2C3=CC=CC=C3N=C2NC(=O)C4=CC(=CC=C4)[N+](=O)[O-] [IRAK-1-4 Inhibitor I]
Outline: as §1

ibrutinib = compound: C=CC(=O)N1CCC[C@@H](n2nc(-c3ccc(Oc4ccccc4)cc3)c3c(N)ncnc32)C1 [ibrutinib]
Outline: as §1

[9] = compound: CC(=O)c1cnc2ccc(-c3cc(Cl)c(O)c(Cl)c3)nc2c1N[C@H]1CC[C@H](CN(C)C)CC1
Outline: as §1

ralimetinib = compound: CC(C)(C)Cn1c(N)nc2ccc(-c3[nH]c(C(C)(C)C)nc3-c3ccc(F)cc3)nc21 [ralimetinib]
Outline: as §1

[10] = compound: CC(C)(O)CC(=O)NCCn1ccc2ncnc(Nc3ccc(Oc4cccc(C(F)(F)F)c4)c(Cl)c3)c21
Outline: as §1

[11] = compound: CC(C)C1=C2N=C(C=C(N2N=C1)NCC3=CC=CC=C3)NCCCCCCN
Outline: as §1

[12] = compound: CC1=C(C2=C(C=C1)C(=O)C3=CC=CC=C3N2CCCN)C
Outline: as §1

[13] = compound: CC1=C(C=C(C=C1)NC(=O)C2=CC(=CC=C2)N(C)C)NC(=O)C3=CC=C(C=C3)O
Outline: as §1

[14] = compound: CC1=CC=C(C=C1)SC2=C3C=C(SC3=CN=C2)C(=O)N
Outline: as §1

[15] = compound: CC1=C(C(CC(=O)N1)C2=CC=C(C=C2)C(F)(F)F)C(=O)NC3=C(C=C4C(=C3)C=NN4)F
Outline: as §1

[16] = compound: CC1=C(C=C(C=C1)NC(=O)C2=CC(=CC=C2)C(C)(C)C#N)NC3=CC4=C(C=C3)N=CN(C4=O)C
Outline: as §1

Chain of UniProt P35916 (P35916 whole entry, looked up): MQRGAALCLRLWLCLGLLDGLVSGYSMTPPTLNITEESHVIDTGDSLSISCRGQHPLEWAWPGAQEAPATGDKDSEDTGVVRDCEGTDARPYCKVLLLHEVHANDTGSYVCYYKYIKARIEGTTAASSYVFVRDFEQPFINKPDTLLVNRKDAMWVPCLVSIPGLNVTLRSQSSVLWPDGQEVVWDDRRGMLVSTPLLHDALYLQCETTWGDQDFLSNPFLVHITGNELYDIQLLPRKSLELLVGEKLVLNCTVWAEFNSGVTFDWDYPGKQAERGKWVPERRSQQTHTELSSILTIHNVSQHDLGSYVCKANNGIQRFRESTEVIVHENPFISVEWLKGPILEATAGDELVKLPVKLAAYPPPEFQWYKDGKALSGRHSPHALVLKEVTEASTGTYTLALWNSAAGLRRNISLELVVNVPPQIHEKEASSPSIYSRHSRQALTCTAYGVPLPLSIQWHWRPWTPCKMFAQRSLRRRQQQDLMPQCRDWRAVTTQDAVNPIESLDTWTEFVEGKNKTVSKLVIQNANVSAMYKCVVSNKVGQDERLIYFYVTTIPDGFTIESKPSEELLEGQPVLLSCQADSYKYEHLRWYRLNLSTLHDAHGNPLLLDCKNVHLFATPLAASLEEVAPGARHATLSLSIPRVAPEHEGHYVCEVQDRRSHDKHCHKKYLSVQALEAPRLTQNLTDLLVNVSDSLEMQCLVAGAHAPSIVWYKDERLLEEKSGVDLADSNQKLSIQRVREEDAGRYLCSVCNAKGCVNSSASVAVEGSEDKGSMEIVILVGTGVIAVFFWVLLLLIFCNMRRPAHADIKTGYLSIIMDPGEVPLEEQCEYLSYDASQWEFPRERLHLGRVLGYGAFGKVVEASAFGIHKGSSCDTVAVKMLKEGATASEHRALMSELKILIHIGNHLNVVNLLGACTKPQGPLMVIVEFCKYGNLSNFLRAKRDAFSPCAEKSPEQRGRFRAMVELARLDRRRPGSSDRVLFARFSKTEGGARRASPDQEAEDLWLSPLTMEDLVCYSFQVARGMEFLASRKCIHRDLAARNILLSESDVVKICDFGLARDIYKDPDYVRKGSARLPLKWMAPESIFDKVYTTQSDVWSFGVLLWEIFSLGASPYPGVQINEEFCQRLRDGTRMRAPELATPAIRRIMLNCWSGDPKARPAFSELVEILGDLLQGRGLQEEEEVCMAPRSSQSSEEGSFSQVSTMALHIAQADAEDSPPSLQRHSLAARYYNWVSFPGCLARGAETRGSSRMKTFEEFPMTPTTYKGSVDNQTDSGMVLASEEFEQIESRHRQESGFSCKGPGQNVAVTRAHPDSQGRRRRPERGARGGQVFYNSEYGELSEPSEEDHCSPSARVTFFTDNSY
Chain of UniProt Q9UPW0 (Q9UPW0 whole entry, looked up): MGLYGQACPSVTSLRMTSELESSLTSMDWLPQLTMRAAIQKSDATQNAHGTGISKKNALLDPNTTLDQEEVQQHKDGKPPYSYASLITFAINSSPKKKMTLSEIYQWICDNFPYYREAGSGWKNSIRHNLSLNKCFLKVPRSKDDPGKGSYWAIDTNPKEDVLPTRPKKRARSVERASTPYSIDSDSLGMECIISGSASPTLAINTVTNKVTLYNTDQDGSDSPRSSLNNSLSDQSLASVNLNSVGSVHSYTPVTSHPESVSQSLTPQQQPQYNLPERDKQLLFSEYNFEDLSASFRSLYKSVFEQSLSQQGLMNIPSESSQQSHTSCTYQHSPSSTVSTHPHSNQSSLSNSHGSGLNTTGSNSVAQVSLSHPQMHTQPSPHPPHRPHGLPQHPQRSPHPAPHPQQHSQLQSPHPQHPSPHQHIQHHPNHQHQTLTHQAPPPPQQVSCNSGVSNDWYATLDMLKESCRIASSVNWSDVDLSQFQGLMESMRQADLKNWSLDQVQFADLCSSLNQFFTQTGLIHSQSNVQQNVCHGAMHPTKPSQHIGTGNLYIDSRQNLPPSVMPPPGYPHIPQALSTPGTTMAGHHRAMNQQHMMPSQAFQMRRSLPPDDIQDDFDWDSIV
Chain of UniProt Q6PIW4 (Q6PIW4 whole entry, looked up): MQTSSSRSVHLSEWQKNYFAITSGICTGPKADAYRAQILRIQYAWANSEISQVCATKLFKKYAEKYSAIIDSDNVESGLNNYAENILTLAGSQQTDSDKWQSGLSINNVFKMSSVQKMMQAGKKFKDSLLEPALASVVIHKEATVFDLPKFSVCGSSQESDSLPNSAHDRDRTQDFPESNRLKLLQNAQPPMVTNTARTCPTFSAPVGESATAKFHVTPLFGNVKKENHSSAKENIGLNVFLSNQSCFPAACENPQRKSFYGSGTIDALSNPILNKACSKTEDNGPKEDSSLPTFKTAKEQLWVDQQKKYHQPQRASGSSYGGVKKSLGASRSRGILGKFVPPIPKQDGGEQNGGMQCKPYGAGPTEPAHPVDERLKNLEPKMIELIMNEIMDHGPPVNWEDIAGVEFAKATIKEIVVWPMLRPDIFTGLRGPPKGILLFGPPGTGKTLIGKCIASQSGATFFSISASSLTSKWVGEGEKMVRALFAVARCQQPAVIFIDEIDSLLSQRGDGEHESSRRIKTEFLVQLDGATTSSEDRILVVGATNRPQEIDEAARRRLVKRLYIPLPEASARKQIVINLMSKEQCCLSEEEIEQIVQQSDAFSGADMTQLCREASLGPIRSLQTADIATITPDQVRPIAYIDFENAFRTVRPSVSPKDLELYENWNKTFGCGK
Chain of UniProt Q14674 (Q14674 whole entry, looked up): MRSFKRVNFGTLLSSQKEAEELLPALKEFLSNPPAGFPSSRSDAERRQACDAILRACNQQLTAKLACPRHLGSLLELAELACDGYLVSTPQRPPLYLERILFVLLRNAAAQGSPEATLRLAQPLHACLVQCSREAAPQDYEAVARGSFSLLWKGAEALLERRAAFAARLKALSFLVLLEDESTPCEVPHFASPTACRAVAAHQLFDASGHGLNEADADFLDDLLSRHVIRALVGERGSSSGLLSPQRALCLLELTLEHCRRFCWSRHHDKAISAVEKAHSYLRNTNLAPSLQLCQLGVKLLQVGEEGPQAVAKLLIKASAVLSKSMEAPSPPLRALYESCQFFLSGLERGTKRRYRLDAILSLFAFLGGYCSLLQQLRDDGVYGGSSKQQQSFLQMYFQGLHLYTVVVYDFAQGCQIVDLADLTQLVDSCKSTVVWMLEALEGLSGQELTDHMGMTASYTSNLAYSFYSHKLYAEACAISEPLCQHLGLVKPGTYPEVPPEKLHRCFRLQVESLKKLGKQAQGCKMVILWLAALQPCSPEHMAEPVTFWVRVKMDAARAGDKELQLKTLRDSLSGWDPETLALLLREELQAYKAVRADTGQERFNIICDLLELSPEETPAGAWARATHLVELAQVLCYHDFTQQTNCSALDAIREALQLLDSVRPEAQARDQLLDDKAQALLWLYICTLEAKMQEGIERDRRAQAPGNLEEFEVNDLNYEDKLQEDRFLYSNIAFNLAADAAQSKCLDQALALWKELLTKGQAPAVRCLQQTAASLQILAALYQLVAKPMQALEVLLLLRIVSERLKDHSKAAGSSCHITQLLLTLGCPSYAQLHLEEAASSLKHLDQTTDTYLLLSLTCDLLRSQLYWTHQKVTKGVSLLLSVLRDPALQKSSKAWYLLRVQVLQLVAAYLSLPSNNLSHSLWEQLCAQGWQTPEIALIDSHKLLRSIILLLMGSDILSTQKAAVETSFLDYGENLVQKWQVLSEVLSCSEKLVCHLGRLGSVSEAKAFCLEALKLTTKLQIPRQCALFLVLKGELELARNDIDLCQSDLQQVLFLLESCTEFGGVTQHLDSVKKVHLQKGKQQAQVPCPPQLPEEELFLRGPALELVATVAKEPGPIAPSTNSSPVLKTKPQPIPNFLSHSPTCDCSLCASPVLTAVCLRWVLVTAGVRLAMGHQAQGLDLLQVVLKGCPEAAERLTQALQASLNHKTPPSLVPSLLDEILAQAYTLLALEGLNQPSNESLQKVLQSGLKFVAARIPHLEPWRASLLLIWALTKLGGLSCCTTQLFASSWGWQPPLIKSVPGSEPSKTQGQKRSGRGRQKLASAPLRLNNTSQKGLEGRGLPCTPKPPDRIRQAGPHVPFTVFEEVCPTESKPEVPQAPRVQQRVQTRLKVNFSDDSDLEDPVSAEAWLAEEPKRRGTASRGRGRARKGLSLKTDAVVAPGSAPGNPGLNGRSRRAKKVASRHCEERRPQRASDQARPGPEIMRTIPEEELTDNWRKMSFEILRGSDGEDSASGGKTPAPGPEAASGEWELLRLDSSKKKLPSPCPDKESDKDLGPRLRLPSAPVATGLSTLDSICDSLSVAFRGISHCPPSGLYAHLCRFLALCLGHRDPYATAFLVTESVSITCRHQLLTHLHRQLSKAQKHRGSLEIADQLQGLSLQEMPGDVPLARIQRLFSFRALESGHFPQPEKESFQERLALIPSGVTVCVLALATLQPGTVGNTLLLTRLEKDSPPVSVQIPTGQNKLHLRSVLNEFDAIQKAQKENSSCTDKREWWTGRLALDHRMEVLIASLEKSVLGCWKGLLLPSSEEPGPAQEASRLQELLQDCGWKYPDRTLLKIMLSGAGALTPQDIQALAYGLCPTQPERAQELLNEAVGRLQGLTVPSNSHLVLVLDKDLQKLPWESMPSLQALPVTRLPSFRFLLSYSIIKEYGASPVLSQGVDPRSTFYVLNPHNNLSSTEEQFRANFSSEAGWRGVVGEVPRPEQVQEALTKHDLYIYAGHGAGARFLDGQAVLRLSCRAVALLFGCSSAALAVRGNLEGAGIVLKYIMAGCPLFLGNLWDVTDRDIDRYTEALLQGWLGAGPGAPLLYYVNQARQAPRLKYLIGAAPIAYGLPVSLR
Chain of UniProt O14893 (O14893 whole entry, looked up): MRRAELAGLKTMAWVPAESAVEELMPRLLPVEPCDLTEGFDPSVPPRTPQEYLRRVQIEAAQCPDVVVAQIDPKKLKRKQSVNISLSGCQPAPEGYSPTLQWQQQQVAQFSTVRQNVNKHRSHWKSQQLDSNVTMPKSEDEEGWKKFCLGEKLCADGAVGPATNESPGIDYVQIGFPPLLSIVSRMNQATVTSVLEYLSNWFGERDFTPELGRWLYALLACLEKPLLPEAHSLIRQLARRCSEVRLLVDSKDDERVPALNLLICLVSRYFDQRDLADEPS

Target | log2 fold change (erlotinib) | log2 fold change [1] | log2 fold change [2] | log2 fold change [3] | log2 fold change [4] | log2 fold change [5] | log2 fold change [6] | log2 fold change [7] | log2 fold change [8] | log2 fold change (IRAK-1-4 Inhibitor I) | log2 fold change (ibrutinib) | log2 fold change [9] | log2 fold change (ralimetinib) | log2 fold change [10] | log2 fold change [11] | log2 fold change [12] | log2 fold change [13] | log2 fold change [14] | log2 fold change [15] | log2 fold change [16]
FLT4 (UniProt P35916) | 0.047 | 0.036 | 0.038 | 0.039 | 0.075 | 0.046 | 0.044 | -0.097 | 0.087 | -0.029 | 0.062 | 0.064 | 0.012 | -0.005 | -0.057 | 0.038 | -0.019 | 0.005 | – | –
FIGNL1 (UniProt Q6PIW4) | -0.008 | -0.019 | -0.025 | 0.005 | -0.011 | -0.005 | -0.015 | 0.035 | 0.006 | 0.008 | 0 | 0.063 | 0.04 | 0.022 | -0.006 | 0.008 | 0.02 | 0.037 | -0.067 | -0.002
FOXJ3 (UniProt Q9UPW0) | 0.018 | 0.085 | -0.015 | -0.001 | 0.014 | 0.032 | -0.01 | -0.035 | -0.013 | -0.025 | -0.003 | 0.002 | -0.021 | -0.08 | 0.047 | -0.022 | 0.025 | 0.006 | -0.026 | 0.071
ESPL1 (UniProt Q14674) | 0.147 | 0.019 | 0.074 | -0.086 | 0.009 | -0.011 | 0.054 | -0.025 | 0.006 | -0.028 | -0.076 | -0.335 | 0.002 | 0.01 | 0.04 | -0.036 | 0.076 | -0.371 (active) | -0.005 | -0.04
FBLL1 (UniProt A6NHQ2) | -0.003 | -0.015 | -0.008 | 0.059 | 0.075 | -0.031 | -0.031 | 0.021 | 0.022 | -0.004 | -0.042 | -0.031 | 0.029 | -0.056 | -0.014 | -0.121 | 0.049 | -0.018 | 0.001 | 0.006
FBXO38 (UniProt Q6PIJ6) | 0.102 | 0.041 | 0.013 | -0.047 | -0.041 | 0.06 | 0.077 | -0.06 | 0.021 | -0.052 | -0.042 | 0.063 | 0.083 | 0.009 | -0.078 | -0.073 | 0.009 | 0.175 | -0.037 | -0.098
GEMIN2 (UniProt O14893) | 0.032 | 0.047 | -0.001 | 0.053 | 0.028 | 0.015 | -0.11 | -0.007 | 0.011 | 0.05 | -0.044 | 0.016 | 0 | -0.11 | 0.033 | -0.025 | 0.006 | 0.026 | -0.014 | -0.045
EHD2 (UniProt Q9NZN4) | 0.048 | -0.167 | -0.043 | -0.063 | 0.012 | -0.002 | -0.071 | -0.004 | 0.012 | 0.01 | -0.004 | 0.035 | 0.054 | -0.027 | -0.005 | 0.063 | 0.059 | 0.017 | 0.066 | 0.019
